Measured values from the supplement of paper PMC10849652.
Targets with a hit are over-represented here; the source holds about 7,900 in all. About 0.6% of all pairs of compound and target were hits.

Key:
Experiment in all cases: log2 fold change, soluble protein after heating vs DMSO (PISA); higher = thermal stabilisation; K562 cells, 10 uM, 30 min; active = over 0.2 and 3.5 SD of the protein, either way, in both replicates (recomputed)
[1] = compound: C1=CC=C(C=C1)[C@H](COC2=CC3=C(C=C2)NC(=O)N3)NC(=O)C4=CC=CN(C4=O)CC5=CC(=C(C=C5)F)F
How it was run: (§1)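 For each measurement, 10 μM compound was applied for 30 min to K562 cells at 2×10^6 cells/mL. Aliquots were heated for 3 min across 48°C-58°C, pooled, and extracted in PBS with 0.5% NP-40 at 4°C; the supernatant after 21,000xg for 90 min was soluble protein. This was quantified by TMTpro 16plex LC-MS/MS with channel sums equalised, and thermal stability was reported relative to control samples from duplicates, on a log2 fold-change scale.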

[2] = compound: CC1=C(SC2=C1C(=N[C@H](C3=NN=C(N32)C)CC(=O)N)C4=CC=C(C=C4)Cl)C
How it was run: as §1

[3] = compound: CC1=C2C(=CC=C1)N=C(N(C2=O)C3=CC=CC=C3C)CN4C=NC5=C(N=CN=C54)N
How it was run: as §1

[4] = compound: Cc1sc2c(c1C)C(c1ccc(Cl)cc1)=N[C@@H](CC(=O)OC(C)(C)C)c1nnc(C)n1-2
How it was run: as §1

[5] = compound: c1ccc([C@@H]2C[C@H]2NC2CCNCC2)cc1
How it was run: as §1

Measured: log2 fold change

UGDH (UniProt O60701)
UniProt O60701, sequence (O60701 whole entry, looked up): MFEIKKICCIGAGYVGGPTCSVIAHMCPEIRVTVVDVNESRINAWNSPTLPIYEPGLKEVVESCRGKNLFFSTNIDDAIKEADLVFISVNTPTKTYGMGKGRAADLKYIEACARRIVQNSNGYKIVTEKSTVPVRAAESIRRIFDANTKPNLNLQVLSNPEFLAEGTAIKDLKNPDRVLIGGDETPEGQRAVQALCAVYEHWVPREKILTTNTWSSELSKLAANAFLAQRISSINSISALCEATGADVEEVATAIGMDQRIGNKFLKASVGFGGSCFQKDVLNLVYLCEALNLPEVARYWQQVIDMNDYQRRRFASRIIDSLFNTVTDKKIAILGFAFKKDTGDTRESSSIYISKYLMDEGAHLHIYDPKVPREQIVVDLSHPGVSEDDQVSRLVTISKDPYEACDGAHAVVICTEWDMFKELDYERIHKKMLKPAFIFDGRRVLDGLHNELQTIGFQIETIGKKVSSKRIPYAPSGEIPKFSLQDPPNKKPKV
inactive: [1] 0.025 | [2] 0.052 | [3] 0.103 | [4] -0.04 | [5] -0.038

TSEN2 (UniProt Q8NCE0)
inactive: [1] -0.05 | [2] 0 | [3] 0.044 | [4] -0.027 | [5] 0.03

WDR11 (UniProt Q9BZH6)
inactive: [1] -0.076 | [2] 0.067 | [3] 0.111 | [4] 0.05 | [5] 0.023

WARS1 (UniProt G3V227)
inactive: [1] 0.09 | [2] -0.089 | [3] 0.042 | [4] 0.333 | [5] -0.185

USO1 isoform 2 (UniProt O60763)
UniProt O60763, sequence (O60763 whole entry, looked up): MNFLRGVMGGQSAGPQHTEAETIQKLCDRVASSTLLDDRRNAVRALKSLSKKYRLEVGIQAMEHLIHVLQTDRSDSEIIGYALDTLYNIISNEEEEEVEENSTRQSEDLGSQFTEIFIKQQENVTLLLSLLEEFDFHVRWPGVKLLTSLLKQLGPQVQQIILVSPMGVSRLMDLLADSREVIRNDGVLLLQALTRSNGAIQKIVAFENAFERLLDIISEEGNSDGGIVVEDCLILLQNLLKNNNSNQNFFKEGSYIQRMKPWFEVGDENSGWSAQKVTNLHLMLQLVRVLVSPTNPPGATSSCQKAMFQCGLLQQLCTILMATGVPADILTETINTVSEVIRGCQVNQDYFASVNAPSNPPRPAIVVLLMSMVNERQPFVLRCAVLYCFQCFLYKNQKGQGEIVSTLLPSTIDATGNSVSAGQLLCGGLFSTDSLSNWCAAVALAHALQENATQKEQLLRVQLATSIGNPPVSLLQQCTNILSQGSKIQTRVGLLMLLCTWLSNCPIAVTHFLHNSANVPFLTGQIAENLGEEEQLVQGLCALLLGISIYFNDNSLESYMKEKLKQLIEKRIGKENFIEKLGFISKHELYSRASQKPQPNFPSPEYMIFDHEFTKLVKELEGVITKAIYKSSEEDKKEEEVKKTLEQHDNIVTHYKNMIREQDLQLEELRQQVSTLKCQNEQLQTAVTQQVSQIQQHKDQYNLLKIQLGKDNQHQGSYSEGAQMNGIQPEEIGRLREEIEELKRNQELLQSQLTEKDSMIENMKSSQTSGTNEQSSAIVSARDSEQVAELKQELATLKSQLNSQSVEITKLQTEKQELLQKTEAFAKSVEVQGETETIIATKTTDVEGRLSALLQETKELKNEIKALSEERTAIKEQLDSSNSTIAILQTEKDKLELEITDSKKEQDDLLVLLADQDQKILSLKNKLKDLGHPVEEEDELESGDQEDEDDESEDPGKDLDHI
inactive: [1] -0.007 | [2] 0.012 | [3] 0.028 | [4] 0.012 | [5] 0.048

TRIP10 isoform 2 (UniProt Q15642)
inactive: [1] -0.039 | [2] 0.085 | [3] 0.222 | [4] 0.03 | [5] -0.026

TPM2 (UniProt P07951)
inactive: [1] -0.041 | [2] -0.117 | [3] -0.195 | [4] -0.017 | [5] 0.014

TMEM8A (UniProt Q9HCN3)
UniProt Q9HCN3, sequence (Q9HCN3 whole entry, looked up): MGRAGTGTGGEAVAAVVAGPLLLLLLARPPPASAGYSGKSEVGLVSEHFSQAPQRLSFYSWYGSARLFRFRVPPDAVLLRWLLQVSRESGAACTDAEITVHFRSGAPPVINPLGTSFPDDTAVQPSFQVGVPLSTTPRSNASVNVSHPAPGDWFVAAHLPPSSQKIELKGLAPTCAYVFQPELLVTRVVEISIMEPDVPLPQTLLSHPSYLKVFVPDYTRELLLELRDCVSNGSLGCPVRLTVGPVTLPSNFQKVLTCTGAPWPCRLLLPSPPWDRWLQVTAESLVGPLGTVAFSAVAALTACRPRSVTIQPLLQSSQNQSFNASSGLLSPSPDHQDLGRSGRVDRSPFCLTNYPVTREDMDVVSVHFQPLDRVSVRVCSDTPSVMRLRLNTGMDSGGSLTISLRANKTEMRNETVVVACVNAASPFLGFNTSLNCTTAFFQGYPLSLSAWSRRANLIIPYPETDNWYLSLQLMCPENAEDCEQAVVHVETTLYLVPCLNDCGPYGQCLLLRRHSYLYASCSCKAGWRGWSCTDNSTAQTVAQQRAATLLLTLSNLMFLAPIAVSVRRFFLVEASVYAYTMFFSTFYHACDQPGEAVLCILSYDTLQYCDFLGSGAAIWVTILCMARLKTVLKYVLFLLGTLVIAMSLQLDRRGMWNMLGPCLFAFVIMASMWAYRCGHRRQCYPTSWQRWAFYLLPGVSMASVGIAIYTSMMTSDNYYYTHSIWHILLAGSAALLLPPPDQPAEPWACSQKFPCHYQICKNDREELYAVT
inactive: [1] 0.017 | [2] 0.038 | [3] -0.011 | [4] 0.038 | [5] 0.094

TRMT10C (UniProt Q7L0Y3)
inactive: [1] -0.018 | [2] 0.029 | [3] 0.085 | [4] 0.005 | [5] -0.08

WASHC5 (UniProt Q12768)
inactive: [1] 0.034 | [2] 0.042 | [3] 0.09 | [4] 0.003 | [5] -0.041

UBE2J1 (UniProt Q9Y385)
inactive: [1] -0.061 | [2] -0.011 | [3] 0.05 | [4] -0.039 | [5] -0.068

UFM1 (UniProt P61960)
UniProt P61960, sequence (P61960 whole entry, looked up): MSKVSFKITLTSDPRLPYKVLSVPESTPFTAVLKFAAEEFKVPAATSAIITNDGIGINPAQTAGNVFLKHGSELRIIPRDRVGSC
inactive: [1] -0.019 | [2] 0.363 | [3] 0.049 | [4] -0.164 | [5] 0.083

USP34 (UniProt Q70CQ2)
inactive: [1] -0.083 | [2] 0.081 | [3] 0.142 | [4] -0.003 | [5] 0.034

VARS2, A0A0G2JL52
inactive: [1] -0.006 | [2] 0.006 | [3] 0.044 | [4] -0.004 | [5] -0.015

UBA52 (UniProt P62987)
inactive: [1] 0.088 | [2] -0.301 | [3] -0.569 | [4] 0.265 | [5] 0.193

TNPO3 (UniProt Q9Y5L0)
inactive: [1] -0.035 | [2] 0.063 | [3] 0.014 | [4] -0.022 | [5] -0.007

USP15 (UniProt Q9Y4E8)
UniProt Q9Y4E8, sequence (Q9Y4E8 whole entry, looked up): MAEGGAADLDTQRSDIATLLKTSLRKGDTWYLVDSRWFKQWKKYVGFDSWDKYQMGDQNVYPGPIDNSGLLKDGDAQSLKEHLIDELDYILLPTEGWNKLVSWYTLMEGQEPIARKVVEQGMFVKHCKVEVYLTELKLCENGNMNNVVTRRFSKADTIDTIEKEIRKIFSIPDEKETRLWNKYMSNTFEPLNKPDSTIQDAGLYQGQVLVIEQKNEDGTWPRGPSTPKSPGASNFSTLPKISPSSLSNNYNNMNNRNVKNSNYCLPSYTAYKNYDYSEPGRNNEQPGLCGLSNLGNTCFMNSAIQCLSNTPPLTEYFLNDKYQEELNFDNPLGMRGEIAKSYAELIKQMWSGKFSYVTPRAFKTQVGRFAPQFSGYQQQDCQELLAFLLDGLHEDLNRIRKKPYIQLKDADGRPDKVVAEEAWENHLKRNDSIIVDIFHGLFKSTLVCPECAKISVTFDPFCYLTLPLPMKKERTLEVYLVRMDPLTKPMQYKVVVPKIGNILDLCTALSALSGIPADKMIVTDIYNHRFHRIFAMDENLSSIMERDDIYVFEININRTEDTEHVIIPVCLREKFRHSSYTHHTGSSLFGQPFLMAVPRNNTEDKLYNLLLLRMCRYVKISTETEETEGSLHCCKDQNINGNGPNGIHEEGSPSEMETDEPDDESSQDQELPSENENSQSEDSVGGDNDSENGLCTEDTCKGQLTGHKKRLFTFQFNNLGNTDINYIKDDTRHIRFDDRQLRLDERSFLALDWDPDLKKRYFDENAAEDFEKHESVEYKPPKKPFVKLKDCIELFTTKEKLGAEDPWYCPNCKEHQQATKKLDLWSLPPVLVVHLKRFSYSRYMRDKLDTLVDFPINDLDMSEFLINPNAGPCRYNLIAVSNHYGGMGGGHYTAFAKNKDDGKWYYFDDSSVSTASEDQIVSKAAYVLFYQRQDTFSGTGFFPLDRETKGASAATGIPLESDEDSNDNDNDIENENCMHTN
inactive: [1] -0.038 | [2] 0.035 | [3] 0.059 | [4] 0.008 | [5] -0.016

UBAP2L isoform 1 (UniProt Q14157)
inactive: [1] 0.038 | [2] 0.004 | [3] 0.059 | [4] 0.001 | [5] 0.011

UBE2D1 (UniProt P51668)
UniProt P51668, sequence (P51668 whole entry, looked up): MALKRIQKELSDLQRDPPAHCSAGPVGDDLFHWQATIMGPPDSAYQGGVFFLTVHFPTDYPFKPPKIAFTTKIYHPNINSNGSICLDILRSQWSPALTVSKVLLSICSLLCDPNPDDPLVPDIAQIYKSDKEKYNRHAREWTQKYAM
inactive: [1] -0.053 | [2] -0.014 | [3] 0.065 | [4] -0.081 | [5] -0.035

USP7 (UniProt Q93009)
inactive: [1] -0.165 | [2] 0.026 | [3] 0.09 | [4] -0.01 | [5] -0.062

UBE2J2 isoform 3 (UniProt Q8N2K1)
inactive: [1] 0.003 | [2] 0.078 | [3] -0.106 | [4] -0.014 | [5] -0.144

TMEM161B (UniProt Q8NDZ6)
inactive: [1] -0.076 | [2] 0.13 | [3] 0.018 | [4] 0.092 | [5] 0.08

TRAPPC8 (UniProt Q9Y2L5)
inactive: [1] -0.01 | [2] 0.05 | [3] 0.046 | [4] 0.012 | [5] -0.018

TMEM214 (UniProt Q6NUQ4)
inactive: [1] 0.023 | [2] 0.044 | [3] 0.005 | [4] -0.002 | [5] -0.024

UBAP1 isoform 4 (UniProt Q9NZ09)
inactive: [1] 0.021 | [2] 0.005 | [3] 0.129 | [4] -0.171 | [5] -0.072

TRMT2A (UniProt Q8IZ69)
inactive: [1] -0.008 | [2] -0.042 | [3] -0.026 | [4] 0.1 | [5] 0.058

TUBA4A (UniProt P68366)
inactive: [1] -0.02 | [2] 0.077 | [3] -0.03 | [4] -0.01 | [5] -0.076

WAPL isoform 3 (UniProt Q7Z5K2)
inactive: [1] -0.116 | [2] 0.021 | [3] 0.138 | [4] -0.08 | [5] 0.095

XPNPEP3 (UniProt Q9NQH7)
UniProt Q9NQH7, sequence (Q9NQH7 whole entry, looked up): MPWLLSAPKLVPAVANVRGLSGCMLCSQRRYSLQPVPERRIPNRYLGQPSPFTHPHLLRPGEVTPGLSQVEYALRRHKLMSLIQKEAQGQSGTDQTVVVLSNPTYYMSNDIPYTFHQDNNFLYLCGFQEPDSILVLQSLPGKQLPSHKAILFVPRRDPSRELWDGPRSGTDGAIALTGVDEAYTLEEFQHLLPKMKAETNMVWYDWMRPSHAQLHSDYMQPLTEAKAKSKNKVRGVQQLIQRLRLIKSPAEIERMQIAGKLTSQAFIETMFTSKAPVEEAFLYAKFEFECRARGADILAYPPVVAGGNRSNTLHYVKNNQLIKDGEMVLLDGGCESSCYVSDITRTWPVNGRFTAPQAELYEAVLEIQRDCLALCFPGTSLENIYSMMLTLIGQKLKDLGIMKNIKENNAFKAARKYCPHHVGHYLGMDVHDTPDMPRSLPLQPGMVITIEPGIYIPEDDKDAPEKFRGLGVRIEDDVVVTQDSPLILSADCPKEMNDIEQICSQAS
inactive: [1] -0.004 | [2] 0.018 | [3] 0.07 | [4] -0.009 | [5] 0.006

TYW1 (UniProt Q9NV66)
UniProt Q9NV66, sequence (Q9NV66 whole entry, looked up): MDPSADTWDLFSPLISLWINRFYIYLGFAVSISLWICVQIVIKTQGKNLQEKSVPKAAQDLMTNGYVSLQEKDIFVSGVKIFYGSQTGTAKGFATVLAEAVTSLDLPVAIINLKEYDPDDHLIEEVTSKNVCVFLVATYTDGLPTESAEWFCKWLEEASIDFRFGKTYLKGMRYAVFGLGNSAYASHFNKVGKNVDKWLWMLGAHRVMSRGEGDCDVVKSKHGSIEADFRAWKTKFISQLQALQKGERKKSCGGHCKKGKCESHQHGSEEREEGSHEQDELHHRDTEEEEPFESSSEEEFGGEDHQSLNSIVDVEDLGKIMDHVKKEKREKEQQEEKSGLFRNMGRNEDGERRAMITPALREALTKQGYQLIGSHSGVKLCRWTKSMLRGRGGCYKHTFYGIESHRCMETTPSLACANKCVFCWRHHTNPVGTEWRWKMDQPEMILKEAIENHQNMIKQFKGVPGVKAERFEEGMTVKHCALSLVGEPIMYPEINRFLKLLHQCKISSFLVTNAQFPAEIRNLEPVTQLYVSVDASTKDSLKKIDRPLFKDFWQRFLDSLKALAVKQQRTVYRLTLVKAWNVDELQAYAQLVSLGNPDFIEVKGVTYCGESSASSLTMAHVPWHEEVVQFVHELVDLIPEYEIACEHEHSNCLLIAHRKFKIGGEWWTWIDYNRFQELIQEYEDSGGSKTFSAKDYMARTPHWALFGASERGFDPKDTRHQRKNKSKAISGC
inactive: [1] 0.017 | [2] -0.022 | [3] 0.039 | [4] -0.005 | [5] -0.091

VPS33A (UniProt Q96AX1)
inactive: [1] -0.039 | [2] 0.053 | [3] 0.147 | [4] 0.059 | [5] -0.041

VPS11 (UniProt Q9H270)
inactive: [1] -0.089 | [2] 0.014 | [3] 0.118 | [4] -0.001 | [5] -0.047

WDR62 isoform 4 (UniProt O43379)
inactive: [1] 0.007 | [2] 0.027 | [3] 0.031 | [4] 0.004 | [5] 0.009

UBE3D (UniProt Q7Z6J8)
inactive: [1] 0.034 | [2] 0.057 | [3] 0.001 | [4] -0.051 | [5] 0.009

TRIM23 (UniProt P36406)
inactive: [1] 0.023 | [2] 0.122 | [3] 0.049 | [4] -0.096 | [5] -0.05

TXN2 (UniProt Q99757)
inactive: [1] 0.027 | [2] 0.144 | [3] 0.039 | [4] -0.079 | [5] -0.067

TSFM (UniProt P43897)
inactive: [1] -0.17 | [2] 0.03 | [3] 0.177 | [4] -0.138 | [5] 0.012

WDR37 isoform 2 (UniProt Q9Y2I8)
inactive: [1] 0.039 | [2] -0.06 | [3] 0.062 | [4] 0.079 | [5] 0.054

TRABD (UniProt Q9H4I3)
inactive: [1] 0.005 | [2] -0.034 | [3] -0.054 | [4] 0.027 | [5] -0.054

VKORC1 (UniProt Q9BQB6)
UniProt Q9BQB6, sequence (Q9BQB6 whole entry, looked up): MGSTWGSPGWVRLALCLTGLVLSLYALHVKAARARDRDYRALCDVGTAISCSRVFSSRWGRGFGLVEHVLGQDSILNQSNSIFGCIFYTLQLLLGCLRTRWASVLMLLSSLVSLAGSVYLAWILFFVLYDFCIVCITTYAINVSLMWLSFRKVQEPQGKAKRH
inactive: [1] -0.058 | [2] 0.132 | [3] 0.083 | [4] -0.183 | [5] -0.012

VPS18 (UniProt Q9P253)
inactive: [1] 0.014 | [2] -0.052 | [3] -0.03 | [4] -0.03 | [5] 0.004

TOMM5 isoform 2 (UniProt Q8N4H5)
UniProt Q8N4H5, sequence (Q8N4H5 whole entry, looked up): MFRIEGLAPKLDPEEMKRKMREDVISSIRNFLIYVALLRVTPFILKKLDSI
inactive: [1] 0.034 | [2] 0.047 | [3] -0.032 | [4] -0.029 | [5] 0.005

UQCR10 (UniProt Q9UDW1)
UniProt Q9UDW1, sequence (Q9UDW1 whole entry, looked up): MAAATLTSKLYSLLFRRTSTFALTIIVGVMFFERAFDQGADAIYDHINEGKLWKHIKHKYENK
inactive: [1] -0.032 | [2] 0.036 | [3] 0.142 | [4] -0.131 | [5] -0.009

TRAPPC13 isoform 5 (UniProt A5PLN9)
inactive: [1] -0.055 | [2] 0.154 | [3] 0.08 | [4] -0.013 | [5] -0.017

WEE1 (UniProt P30291)
inactive: [1] 0.116 | [2] -0.031 | [3] -0.059 | [4] 0.132 | [5] 0.11

UBLCP1 (UniProt Q8WVY7)
inactive: [1] -0.066 | [2] 0.067 | [3] 0.066 | [4] -0.018 | [5] 0.011

UHRF1BP1 (UniProt Q6BDS2)
inactive: [1] -0.01 | [2] 0.109 | [3] 0.006 | [4] -0.001 | [5] -0.007

TUBA4A (UniProt C9JJQ8)
inactive: [1] -0.081 | [2] 0.036 | [3] 0 | [4] -0.011 | [5] 0.229

TMEM87B (UniProt Q96K49)
inactive: [1] 0.04 | [2] 0.083 | [3] -0.031 | [4] -0.036 | [5] 0.012

VPS39 (UniProt Q96JC1)
inactive: [1] -0.087 | [2] 0.018 | [3] 0.071 | [4] -0.009 | [5] -0.052

VPS37A (UniProt Q8NEZ2)
inactive: [1] -0.076 | [2] 0.088 | [3] 0.126 | [4] 0.007 | [5] 0.036

TMEM177 (UniProt Q53S58)
inactive: [1] 0.036 | [2] -0.01 | [3] -0.164 | [4] -0.001 | [5] -0.002
